Test results taken from the supplement of paper PMC10338343.
± gives the standard deviation. Whole data set: some 5,500 sequences, median “pre-steady-state target cleavage rate” near 0.1, cut for the highest 2% near 0.64. What follows is part of a selection rich in the highest values, with near analogues and random picks from the rest.

Tested on: MIWI (PIWIL1) piRISC loaded with piRNA #2 (30 nt)
Test: pre-steady-state target cleavage rate (min^-1); MIWI and MILI are mouse PIWI proteins and EfPiwi is from a freshwater sponge; tags in brackets are library labels; higher = faster piRNA-guided slicing of the target
Conditions: guide: piRNA #2 5'p-UUAGGUAACCCAGUAGAUCCAGAGGAAUUC; auxiliary factor: 500 nM mouse GTSF1
Description: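 Cleave-'n-Seq: a library of target RNAs (target site embedded in constant flanks, ACAGCATTCCGCGTTAGTGATATCCG... 5' flank; DNA-blocked outside the site) at 0.1 nM was incubated with 1 nM active mouse MILI or MIWI piRISC (synthetic 5'-monophosphorylated piRNA guide) with or without 500 nM mouse GTSF1 at 33 °C for 1 min to 16 h. Uncleaved targets were sequenced and normalised to non-target controls, and the pooled three trials were fitted to a burst-and-steady-state model to give the pre-steady-state cleavage rate (min^-1; k3 is constrained to at most 1e-4). Sequence is the target site only; target names encode pairing extent (gX:gY) and contiguous / 1-mismatch / 2-mismatch / bulge geometry. Fits with R² ≤ 0 are excluded.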

Sequence	pre-steady-state target cleavage rate
CUUUUCCUCUGGAUCUACUGGGUUACCUAA [g2:g27:cont:t1A]	0.408 ± 0.057
CAUUUCCUCAGGAUCUACUGGGUUACCUAA	0.701 ± 0.054
GAAUUCCUCUCGAUCUACUGGGUUACCUUA	0.629 ± 0.069
CAAUUCCUCUGGUUCUACUGGGUAACCUAA	0.162 ± 0.032
CUAAUCCUCAGGAUCUACUGGGUUACCUAA	0.55 ± 0.055
CUUAAGGUCUGGAUCUACUCGGUUACCUAA	0.0416 ± 0.02
CUAAUCCUCUGGUUCUACUGGGUUACCUAA	0.755 ± 0.048
CUAUUCCUCUGGAUCUACUGGGUUACCUAAA	0.333 ± 0.047
CUUAUCCUCUGGAUCUACUGGGUUACCGUAA	0.344 ± 0.063
CAAUUCCUCAGGAUCUACUGGGUUACCUUA	0.604 ± 0.075
CUUAACCUCUGGAUCUAGUCGGUUACCUAA	0.0063 ± 0.0049
CAAUUCCUCAGGUUCUACUGGGUUACCUAA	0.709 ± 0.054
CUAUUCCUCUCGAUCUACUGGGUUACCUUA	0.583 ± 0.056
CUUAUCCUCUGGAUCUAGUGGGAUACCUAA	0.0912 ± 0.02
CUUAAGGAGUGGAUCUACUGGGUUGCCUAA	0.0417 ± 0.011
CUUAUCCUCUGGAUCUACUGGGUUACGUAA	0.684 ± 0.049
CUUAACCUCUGGAUCUACUGGAGUUACCUAA	0.00317 ± 0.0031
CUAUUACCUCUGGAUCUACUGGGUUACCUAA	0.227 ± 0.041
CAAUUCGACUGGAUCUACUGGGUUACCUAA	0.357 ± 0.05
CUUAUCCUCUGGAUCUACUGGGUUAUCCUAA	0.413 ± 0.057
GAAUUCCUCAGGAUCUACUGCGUUACCUAA	0.518 ± 0.048
CAAUUCCUCCGGAUCUACUGGGUUACCUAA	0.677 ± 0.096
CUUAAGCUCUGGAUCUACUGGGUUACCUAG [g2:g24:cont:t1G]	0.0755 ± 0.013
CUUUUCCUCUGGCAUCUACUGGGUUACCUAA	0.331 ± 0.089

Sequence	pre-steady-state target cleavage rate
CUUUUCCUCUGGUUCUACUGGGUUUCCUAA	0.522 ± 0.19
CUAUUCCUCUGGAUCUACUGGGUUACAUAA	0.739 ± 0.051
CAAUUCCUCUGGAACUACUGGGUAACCUAA	0.235 ± 0.035
CUAUUCCUCAGGAUCUACUGGGUUACGUAA	0.499 ± 0.073
CUUAAGGAGAGGAUCUACUGGGUUACCUAC [g2:g20:cont:t1C]	0.0183 ± 0.0054
CUUAUACCUCUGGAUCUACUGGGUUACCUAA	0.389 ± 0.061
CUUAACCUCUGGAUCUACAGGGUUAGCUAA	0.0376 ± 0.0069
CAAUUCCUCUCGAUCUACAGGGUUACCUAA	0.546 ± 0.038
CUUAACCUCUGGUUCUACUGGGUUACCUAA	0.479 ± 0.042
CUAUUCCUCUGGAUCUACUGGGUUACCAUA	0.413 ± 0.054
GAAUACCUCUGGUUCUACUGGGUUACCUAA	0.59 ± 0.052
CUUUUCCUCUCGAUCUACUGCGUUACCUAA	0.845 ± 0.072
GAAUUCCUCUGGUUCUACUGGGUAACCUAA	0.288 ± 0.063
CAAUUCCUCUGGAUCUACUGGGAUACCUUA	0.219 ± 0.046
CUUAAGGUAUGGAUCUACUGGGUUACCUAA	0.323 ± 0.035
CUUUUCCUCUGGAUCUACUGGUUACCUAA	0.0817 ± 0.016
CUAUUCCUCUGGAUCUACUGGGUUACCAUAA	0.553 ± 0.069
CAAUUCCUGUGGAUCUACAGGGUUACCUAA	0.268 ± 0.036
CUUAACCUCUGGAUCUACUGGGUUACUAA	0.116 ± 0.018
CUUUUCCUCACGAUCUACUGGGUUACCUAA	0.635 ± 0.051
GAAUUCCUCUGGUUCUACUGGGUUUCCUAA	0.923 ± 0.3
CUAUUCCACUGGAUCUACUGGGUUACGUAA	0.481 ± 0.066
CAAUUCCUCAGGAUCUACUGGGUAACCUAA	0.336 ± 0.056
CUUAAGGACAGGUUCUACUGGGUUACCUAA	0.0257 ± 0.017

Sequence	pre-steady-state target cleavage rate
CUUAAGGUCUGGAUCUUCUGGGUUACCAAA	0.0379 ± 0.015
CAAUUCCUCUCGAUCUUCUGGGUUACCUAA	0.737 ± 0.059
CUAUUCCUCUGGAUCUACUGAGUUACCUAA	0.823 ± 0.06
CAAUUCCUCAGGAUCUACUGCGUUACCUAA	0.674 ± 0.071
CUUAACCUCUCGUUCUACUGGGUUACCUAA	0.401 ± 0.044
CUUAAGCAGAGGAUCUACUGGGUUACCUAA	0.0315 ± 0.0087
CUAUUCCUCUGCAUCUUCUGGGUUACCUAA	0.316 ± 0.028
GAAUUCCUCUGGUCUACUGGGUUACCUAA	0.301 ± 0.059
CAAUUCCUCUCCUUCUACUGGGUUACCUAA	0.613 ± 0.058
CUUUUCCUCUGGAUCUACUGGGUUACGUAA	0.664 ± 0.034
CUUAAGCUCUGGAUCUACUGGCUUACCUAA	0.0576 ± 0.012
GAAUUCGUCUGGAUCUACUGGGUUAGCUAA	0.293 ± 0.068
CUUAAGGUCUGGAUCUACUGCGUUUCCUAA	0.0557 ± 0.014
CUUUUCCUCUGGAACUAGUGGGUUACCUAA	0.204 ± 0.025
CUUUUCCUCUCGAUCUACUGGGUUACGUAA	0.746 ± 0.034
CUUAAGGAGAGCGAUCUACUGGGUUACCUAA	0.00514 ± 0.003
CUUUUCCUCUGGAUCAACUGGGUUUCCUAA	0.165 ± 0.034
GAAUUCCUCUGGAUCUACUGGGUUACCAUAA	0.383 ± 0.049
CUUAACCUCUCGAUGUACUGGGUUACCUAA	0.421 ± 0.029
CUUAAGGUCUGGAUCUACUGGGUUACCAUA	0.203 ± 0.029
CAAUUCCUCUGGAUAUACUGGGUUACCUAA	0.724 ± 0.043
CUUAAGGAGUGGAUCUACUGGGUUACCAUA	0.0428 ± 0.015
CUUUUCCUCAGGAUCUACUGGGUUACGUAA	0.523 ± 0.067
CUAUUCCUCGGAUCUACUGGGUUACCUAA	0.447 ± 0.083

Sequence	pre-steady-state target cleavage rate
GUAUUCCUCUGGUUCUACUGGGUUACCUAA	0.0955 ± 0.034
GAAUUCCUCUGGUUCUACUGGGUUACCUUA	0.427 ± 0.064
CUAUUCCUCUGGGAUCUACUGGGUUACCUAA	0.514 ± 0.042
CUUAAGGAGAGGAUCUACUGGGUUAACCUAA	0.00722 ± 0.0036
GAAUUCCUCUCGAUCUACUGGGUUUCCUAA	0.524 ± 0.06
CUUAAGGACUGGAUUCUACUGGGUUACCUAA	0.0274 ± 0.024
GAAUUCCUCUGGAACUACUGGGUUACCAAA	0.233 ± 0.056
GAAUACCUCUGGAUCUACUGCGUUACCUAA	0.456 ± 0.04
CUUAAGGACUGGAUCAACUGGCUUACCUAA	0.0268 ± 0.022
CUUAUGCUCUGGAUCUACUGGGUUACCUAA	0.124 ± 0.02
GAAUUCCUCUGGAUGUACUGGGUUACCUAA	0.352 ± 0.045
CUUUACCUCUGGAUCUACUGGGUUUCCUAA	0.167 ± 0.029
CUUAUCCUCUGCAUCUACUGCGUUACCUAA	0.377 ± 0.032
CAAUUCCUCUCCAUCUACUGGGUUACCUAA	0.829 ± 0.057
CAAUUCCACUGGUUCUACUGGGUUACCUAA	0.593 ± 0.041
CUUUUCCUCUCGAUCUUCUGGGUUACCUAA	0.63 ± 0.051
CUUAUCCUCUGGAUCUACUGGGUUACCAUAA	0.452 ± 0.06
GAAUUCCUCUGGCAUCUACUGGGUUACCUAA	0.667 ± 0.17
CUUAACCUCUGGAUCUACUGGGUUACACUAA	0.344 ± 0.042
CAAUUCCACUGGAUCUACUGGGUUAGCUAA	0.223 ± 0.076
CUAUUCCUCUGCUUCUACUGGGUUACCUAA	0.516 ± 0.04
